Screen size: about 300,000 compounds; about 5,200 (1.7%) were called active.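 Rule for the calls: active = mean replicate activation of at least 50% with a set share of replicates each reaching 50%; inconclusive = only one of those two conditions met; inactive = mean below 50% and too few replicates reaching it.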 For the sample, actives were picked, then their nearest neighbours and some compounds at random.
test: HSF-1 response element luciferase induction – NIH3T3-HGL cells, MG132 stress, luminescence, single point, primary screen (AID 504408); settings: NIH3T3-HGL HSF-1 luciferase reporter, MG132, 8 h; at 9 µM; stronger effect = higher value; 100% = twice DMSO control signal;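 note: 0% = median of the neutral control wells and 100% = twice that signal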

Row | SMILES | activation
1 | O=C(Nc1ccc(Br)cn1)c1ccc([N+](=O)[O-])o1 | 131% (active)
2 | O=C(CSc1n[nH]c(-c2cccs2)n1)N1CCCCC1 | -14% (inactive)
3 | COc1ccc(S(=O)(=O)NCC(c2ccc(C)cc2)N2CCN(C)CC2)cc1OC (configuration not stated) | 5.43% (inactive)
4 | CCN1C(=O)[C@@H]2[C@@H](c3ccc(-c4ccc(OC)cc4)c(OC)c3)N3CCC[C@@]3(C(=O)OC)[C@@H]2C1=O | 14.7% (inactive)
5 | COC(=O)c1ccc(NS(=O)(=O)c2cc3c4c(c2)C(C)C(=O)N4CCC3)cc1 (configuration not stated) | 21.6% (inactive)
6 | COc1ccc(C(=O)Oc2ccc(-c3nnco3)cc2)cc1S(=O)(=O)N1CCOCC1 | 7.88% (inactive)
7 | COc1ccc(NS(=O)(=O)c2ccc(C)c(C(=O)N(C)Cc3ccc(OC)cc3OC)c2)cc1 | -13.6% (inactive)
8 | Cc1ccc2nc(N3CCN(C(=O)c4ccco4)CC3)sc2c1 | 12.9% (inactive)
9 | CCn1c(COc2ccc(OC)cc2)nnc1SCC(=O)Nc1cc(OC)ccc1OC | 19.9% (inactive)
10 | Cc1nnc(N/N=C/c2ccccn2)[nH]c1=O | -18.5% (inactive)
11 | Cc1cc2nc3n(c2cc1C)CC1CC(C(=O)NCCC(C)C)N(C)C31 (configuration not stated) | 11.4% (inactive)
12 | O=C(NC1CCCC1)c1ccc(Br)s1 | 7.08% (inactive)
13 | Nn1cnnc1N/N=C/c1cc([N+](=O)[O-])c(Cl)cc1Cl | 56.4% (active)
14 | Cc1ccc(-c2cc(=O)[nH]c(NCc3ccccc3)n2)cc1 | 11.6% (inactive)
15 | O=C1CC2(CCN(C(=O)COc3ccc(F)cc3)CC2)Oc2ccccc21 | 12% (inactive)
16 | Cc1ccc(S(=O)(=O)Nc2nc3ccccc3s2)cc1[N+](=O)[O-] | 9.23% (inactive)
17 | C/C(CCC(=O)OC[C@H]1O[C@H](C#Cc2ccccc2)C=C[C@@H]1Oc1ccc(C)cc1)=N\OC[C@@H](O)[C@H]1O[C@@H]2OC(C)(C)O[C@@H]2[C@H]1O | 61.7% (active)
18 | Cc1ccc(NC(=S)NC(=O)/C=C/c2ccc(Cl)cc2)cc1 | 8.91% (inactive)
19 | COC(=O)[C@]1(C)N[C@H](c2ccc(-c3ccc(Cl)c(Cl)c3)cc2)[C@@H]2C(=O)N(C)C(=O)[C@@H]21 | 23% (inactive)
20 | CN(N)c1nc(N2CCCC2)nc(N2CCCC2)n1 | -5.13% (inactive)
21 | CCOC(=O)C1=C(C)N=C2c3ccccc3C(=O)C2C1c1ccc(Br)cc1 (configuration not stated) | -1.71% (inactive)
22 | CCn1c(COc2ccccc2)nnc1SCC(=O)NCc1ccco1 | -12.7% (inactive)
23 | COc1ccc(OCCCC(=O)OC(C)C(=O)Nc2ccccc2[N+](=O)[O-])cc1 (configuration not stated) | 10.9% (inactive)
24 | O=C(COC(=O)CNS(=O)(=O)c1ccc(F)c(F)c1F)NC1CCCC1 | -12.4% (inactive)
25 | COCCCNC(=O)/C=C/c1ccc(OCc2c(F)cccc2Cl)cc1 | 0.816% (inactive)
26 | CN(c1ccc(C(=O)N2CCc3ccccc3C2)cc1)S(C)(=O)=O | 57.9% (active)
27 | CCOC(=O)c1cnc(-c2ccccc2)nc1Oc1ccc(C)cc1 | 88.3% (active)

From PubChem BioAssay AID504408 (Broad Institute, 2011)
